Values joined by “and” are separate entries in the source; they are usually repeats but may differ in a detail not shown here. Identical values can stand only once. Results filed as inconclusive are left out. Active and inactive are the calls of the source. The call rests on the fitted dose curve; in most records, active means well fitted inhibition curve with a large enough effect; inconclusive means small, poorly fitted or top-dose-only effect; inactive means no such curve, though single readings can be large or run the other way.
Assay: qHTS for Inhibitos of Bacillus subtilis Sfp phosphopantetheinyl transferase (PPTase): Chemistry Optimization Followup in B. Subtilis 168
Settings: B. subtilis 168 growth, BacTiter-Glo luminescence, 5 h; series mostly up to 114 µM
Source text: Phosphopantetheinyl transfer is a process essential to cellular viability and maintenance. Cell-permeable and stable compounds acting as PPTase inhibitors are anticipated to be antimicrobial agents in organisms with complimenting genotypes. […] This experiment evaluated a series of test compounds for antimicrobial activity with B. subtilis 168 (genotype: acpS+ and sfp-), a strain that contains a frameshift mutation in the sfp locus and thus requires a functional AcpS gene product for viability. [Mootz HD, 2001] This strain is expected to be sensitized to cell-permeable AcpS inhibitors, and insensitive to Sfp inhibitors. NIH Chemical Genomics Center [NCGC] NIH Molecular Libraries Probe Centers Network [MLPCN] MLPCN Grant: MH083266-01 Assay Submitter (PI): Michael Burkart, University of California, San Diego
Innoculum preparation. Bacillus subtilis 168 is maintained on lysogeny broth (LB) solidified by the addition of 1.5% w/v agar. Single colonies were used to LB medium (2 mL) and shaken overnight at 30 masculineC. In the morning, this culture (100 ul) was used to seed a fresh LB medium (10 mL) and was shaken at 30 masculineC until the culture OD600 reached 0.5. This culture was diluted 1:100 in fresh LB medium to provide the inoculum below. Bacterial susceptibility. LB medium (2 uL) is dispensed into wells of a sterile white 1536-well plate. Test compounds (23 nL) prepared as serial dilutions in DMSO are added to the plate by pintool transfer. Innoculum (2 uL) is added, the plates are covered with a vented Kalypsys assay lid and incubated at 30 masculineC. After 5 h, Bac-Titer Glo (4 uL; Promega Corp, Madison, WI) is added to the plates. They are incubated 10 minutes at room temperature and then the luminescence detected in a ViewLux multimodal plate reader.

SMILES | Potency
Cc1cc(C)nc(NC(=S)N2CCN(c3ccc(Cl)cc3C(F)(F)F)CC2)c1 | 9.37 µM (active)
Cc1ccnc(NC(=S)N2CCN(c3ccc(Cl)c(Cl)c3)CC2)c1 | 11.8 µM (active)
COc1cccc(NC(=S)N2CCN(c3cc(C(F)(F)F)cc(C(F)(F)F)c3)CC2)n1 | inactive
S=C(Nc1cc(Cl)ccn1)N1CCN(c2cc(Cl)cc(Cl)c2)CC1 | 13.2 µM (active)
Cc1cc(C)nc(NC(=S)N2CCN(c3ncccc3C#N)CC2)c1 | inactive
COc1ccnc(NC(=S)N2CCN(c3ncc(C(F)(F)F)cc3Cl)CC2)c1 | 14.8 µM (active)
Cc1ccc(N2CCN(C(=S)Nc3cc(C)ccn3)CC2)cc1 | 59.1 µM (active)
Cc1cc(C)nc(NC(=S)N2CCN(c3ccc(C(F)(F)F)cc3[N+](=O)[O-])CC2)c1 | 41.8 µM (active)
Cc1cccc(NC(=S)N2CCN(c3cccc(C(F)(F)F)c3)CC2)c1 | inactive
Cc1cncc(NC(=S)N2CCN(c3cccc(C(F)(F)F)c3)CC2)c1 | inactive
Cc1cc(C)nc(NC(=S)N2CCN(Cc3c(F)cccc3Cl)CC2)c1 | inactive
Cc1ccnc(NC(=S)N2CCN(c3cccc(C(F)(F)F)c3)C2)c1 | inactive
Cc1ccnc(NC(=S)NC2CN(c3cccc(C(F)(F)F)c3)C2)c1 | 46.9 µM (active)
Cc1ccnc(NC(=S)N2CCN(c3cccc(C(F)(F)F)c3)CC2)c1 | 41.8 µM (active) and 14.8 µM (active) and 16.7 µM (active)
FC(F)(F)c1cccc(N2CCN(C(=S)Nc3ccccn3)CC2)c1 | 46.9 µM (active)
COc1ccnc(NC(=S)N2CCN(c3ccc(Cl)cc3Cl)CC2)c1 | 13.2 µM (active)
Cc1cc(C)nc(NC(=S)N2CCN(Cc3cccc4ccccc34)CC2)c1 | 37.3 µM (active)
S=C(Nc1cc(Cl)ccn1)N1CCN(c2ccc3ccccc3n2)CC1 | 33.2 µM (active)
Cc1ccnc(NC(=S)N2CCN(c3cc(F)cc(Cl)c3)CC2)c1 | 5.91 µM (active)
Cc1ccnc(NC(=S)N2CCc3ccccc3C2)c1 | 59.1 µM (active)

SMILES | Potency
COc1cccc(NC(=S)N2CCN(c3ccc(Cl)c(Cl)c3)CC2)n1 | inactive
S=C(Nc1cc(Cl)ccn1)N1CCN(c2ccc(Cl)cc2Cl)CC1 | 9.37 µM (active)
Cc1cc(C)nc(NC(=S)N2CCN(c3ccncc3)CC2)c1 | inactive
Cc1cc(C)nc(NC(=S)N2CCN(c3cc(F)cc(F)c3)CC2)c1 | 37.3 µM (active)
COc1ccnc(NC(=S)N2CCN(c3cccc(Cl)c3Cl)CC2)c1 | 9.37 µM (active)
FC(F)(F)c1cccc(N2CCN(C(=S)Nc3ccncc3)CC2)c1 | 41.8 µM (active)
FC(F)(F)c1cnc(N2CCN(C(=S)Nc3cc(Cl)ccn3)CC2)c(Cl)c1 | 14.8 µM (active)
Cc1cc(C)nc(Nc2nnc(N3CCN(c4cccc(C(F)(F)F)c4)CC3)s2)c1 | inactive
FC(F)(F)c1ccc(N2CCN(C(=S)Nc3ccccn3)CC2)cc1 | 21 µM (active)
FC(F)(F)c1cccc(N2CCN(C(=S)Nc3ncnc4ccccc34)CC2)c1 | 6.63 µM (active)
Cc1ccnc(NC(=S)NC2CCN(c3cccc(C(F)(F)F)c3)CC2)c1 | 46.9 µM (active)
Cc1cc(C)nc(NC(=C(C#N)C#N)N2CCN(c3cccc(C(F)(F)F)c3)CC2)c1 | 37.3 µM (active)
Cc1cc(C)nc(NC(=S)N2CCN(c3ccc(Cl)nn3)CC2)c1 | inactive
Cc1cc(C)nc(NC(=S)N2CCN(c3ccc(Cl)cc3Cl)CC2)c1 | 23.5 µM (active)
Cc1ccnc(NC(=S)N2CCCN(c3cccc(C(F)(F)F)c3)CC2)c1 | 16.7 µM (active)
Cc1ccnc(NC(=S)N2CCC(Nc3cccc(C(F)(F)F)c3)CC2)c1 | 37.3 µM (active)
Cc1ccnc(NC(=S)N2CCN(c3cc(C(F)(F)F)cc(C(F)(F)F)c3)CC2)c1 | 13.2 µM (active)
FC(F)(F)c1cccc(N2CCN(C(=S)Nc3nccc4ccccc34)CC2)c1 | 2.35 µM (active)
Cc1ccnc(NC(=S)N2CCN(c3ccc(Br)cc3)CC2)c1 | 23.5 µM (active)
Cc1cc(C)nc(/N=C(\NC#N)N2CCN(c3cccc(C(F)(F)F)c3)CC2)c1 | 46.9 µM (active)
